A549 viability – A549 cytotoxicity, counter-screen for Nrf2 inhibitors. A549 ARE-Fluc cells, CellTiter-Fluor viability, 18-24 h. Potency, µM (doses to about 46 µM), actives largely listed as inhibitors. 390,000 compounds, 0.16% hits. AID 504648
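A549 ARE-Fluc cells in 5% FBS OPTI-MEM, 5000 cells/well, rested 2 h then exposed to compounds in concentration-response for 18-24 h at 37 °C. Viability by CellTiter-Fluor fluorescence (Ex 405/Em 525) after 30 min; luciferase luminescence (BugLite, 15 min, RT) read afterwards.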
ATXN viability – viability counter-screen for ATXN expression inhibitors | S2 cells (HEK-293 line with an ATXN2-luciferase reporter) viability, CellTiter-Fluor protease fluorescence, 24 h | Potency, µM (highest dose often 56.7 µM), actives largely listed as cytotoxic | 400,000 compounds, 0.49% hits; also: nearly all actives have a fitted effect of over 40% in size
HepG2 viability – kills HepG2 cells in TGF-b inhibitor counter-screen | HepG2 CAGA-GFP viability, ATP luminescence, 18 h | 410,000 compounds, 0.76% hits | Potency, µM (series often up to 46.1 µM), most hits filed as cytotoxic | AID 588856
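CellTiter-Glo luminescence gave cytotoxicity after 18 hours at 37 degrees C. The cells were HepG2 CAGA-GFP in 1% FBS DMEM, stimulated with 500 pg/mL TGF-beta after compound addition. %Activity was normalised to no-cell wells (complete cell-killing) and DMSO (no toxicity), and curves were fitted and classified.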
Nrf2 block – blocks Nrf2 signaling; A549 ARE-Fluc reporter, luciferase luminescence, 18-24 h; Potency, µM (highest dose often 46 µM), usual class: inhibitors; 360,000 compounds, 2.1% hits; also: nearly all actives have a fitted effect of over 60% in size
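Nrf2 function is reported as luminescence of an ARE-controlled luciferase in A549 cells. Compounds were tested at several concentrations, and a CellTiter-Fluor read on the same wells flagged cytotoxicity.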
ATXN2 expr inh – ATXN2 expression inhibition. 360,000 compounds, 0.72% hits. Potency, µM (highest dose often 57 µM), most hits filed as inhibitors. HEK-293 ATXN2-luciferase reporter, luminescence, 24 h; also: nearly all actives have a fitted effect of over 55% in size
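ATXN2-luciferase reporter cells (luciferase flanked by upstream and downstream ATXN2 gene portions) were treated 24 h at 37 °C with compounds at up to 57 uM. SteadyGlo luminescence gave expression; GF-AFC fluorescence gave viability.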
TGFb SMAD3 inh – blocks TGF-b signaling | HepG2 CAGA-GFP TGF-b/SMAD3 reporter, GFP fluorescence, 18 h; TGF-beta stimulated, 500 pg/mL final | AID 588855 | Potency, µM (top dose mostly 46.1 µM), usual class: inhibitors | 410,000 compounds, 1.2% hits; also: nearly all actives have a fitted effect of over 65% in size
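HEPG2 CAGA-GFP reporter cells (1000/well, DMEM with 1% FBS) received compounds, then recombinant TGF-beta at 500 pg/mL final for 18 hours at 37 degrees C. Per-cell GFP summed per well was normalised to unstimulated and stimulated DMSO controls before curve fitting.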
Hits are given with their value; . = inactive; ? = inconclusive; / = no result given; [ ] = another dose, or the depositor's remark. A selection: hits, their analogues and other compounds. The true share with any hit is near 3.8%. Calls follow the shape of the dose curve; as a rule, active = well fitted curve in the direction sought with a large enough effect; inconclusive = small, poorly fitted or top-dose-only effect, or another doubt; inactive = no such curve, though single readings can be large; an effect the other way counts as inactive or inconclusive.

SMILES	A549 viability	ATXN viability	HepG2 viability	Nrf2 block	ATXN2 expr inh	TGFb SMAD3 inh
O=C(O)C1C2c3ccccc3C(O)C1(C(=O)O)c1ccccc12 (configuration not stated)	.	.	.	.	.	.
CC[C@@]1(O)C(=O)OCc2c1cc1n(c2=O)Cc2cc3c(NC(=O)CN)cccc3nc2-1	.	/	.	2.6µM	0.34µM	?
CCCCc1nc2ccccc2c(=O)n1-c1cccc(OC)c1	.	?	.	.	.	.
CCCNS(=O)(=O)c1ccc(OCC(=O)N2CCN(Cc3ccc4c(c3)OCO4)CC2)cc1	.	.	.	8.2µM	.	.
CCCNS(=O)(=O)c1ccc(OCC(=O)N2CCN(Cc3ccc4c(c3)OCO4)CC2)c(C)c1	.	.	.	12µM	.	.
O=C(NCC(c1cccs1)N1CCOCC1)c1cc([N+](=O)[O-])cc([N+](=O)[O-])c1 (configuration not stated)	.	.	.	?	.	.
c1ccc(N2CCN(c3ncnc4c3nc3n4CCCCC3)CC2)cc1	.	.	.	23µM	?	.
CCN1C[C@]2(COC)CC[C@H](O)[C@@]34[C@@H]5C[C@H]6[C@@H](OC)[C@H]5[C@](O)(C[C@@H]6OC)[C@@](O)([C@@H](OC)[C@H]23)[C@@H]14	/	.	/	/	/	/
O=Cc1cn(Cc2c(F)cccc2Cl)c2ccccc12	.	?	.	.	/	3.5µM
C[C@]12COC(=O)C[C@@H]1CC[C@@H]1[C@H]2CC[C@@]2(C)[C@H]1CC[C@]2(C)O	/	/	/	/	.	/
CCOC(=O)c1ccc(N2C(=O)c3n[nH]c(-c4cccs4)c3C2c2ccc(Cl)cc2Cl)cc1 (configuration not stated)	.	?	.	?	?	4.5µM
CCC(=O)c1cn(Cc2ccc(C#N)cc2)c2ccccc12	.	.	.	.	.	.
CC(CC(C)(C)N1CC1)=NNC(=O)Nc1cccc2ccccc12	.	?	.	.	?	.
COC(=O)C1=C(c2ccc(C(C)=O)cc2)C[C@@H]2CC[C@H]1N2C(=O)N1CCC(O)(c2ccc(Cl)cc2)CC1	.	?	.	23µM	?	.
CCc1ccc(CNC(=O)c2ccc3c(c2)N=C(C)c2cc(C)ccc2S3)cc1	.	?	.	?	.	?
Cc1ccccc1C1CC(=O)Nc2ccc3ccccc3c21 (configuration not stated)	.	?	.	.	.	13µM
Cc1cccc(Cn2cc(C=O)c3ccccc32)c1	.	.	.	?	?	1.1µM
CCN(CC)c1ccc(/C=C/[N+](=O)[O-])cc1	.	.	.	.	.[11.3 µM]	?
Fc1ccc(N2CCN(c3ncnc4c3nc3n4CCCCC3)CC2)cc1	.	.	.	8.2µM	.	?
COc1cccc(NC(=O)c2cccn(Cc3ccccc3C)c2=O)c1	.	.	.	/	.	?
O=[N+]([O-])c1c(Cl)c(Cl)cc(Cl)c1Cl	/	.	/	/	.	/
O=C(c1cc(S(=O)(=O)N2CCCCC2)ccc1F)N1CCC2(CC1)OCCO2	.	.	.	.	.	.
C=CCC1=C(C)C(OC(=O)C2C(C=C(C)C)C2(C)C)CC1=O (configuration not stated)	/	40µM	/	/	?	/
Cc1ccccc1NC(=NCCCN1CC1)Nc1ccccc1C	13µM	/	.	.	?	.
Cc1ccc(NC(=O)C2CCN(C(=O)c3cnn(-c4ccccc4)c3-n3cccc3)CC2)cc1Cl	.	?	.	?	?	14µM
SMILES	A549 viability	ATXN viability	HepG2 viability	Nrf2 block	ATXN2 expr inh	TGFb SMAD3 inh
O=Cc1cn(Cc2cccc([N+](=O)[O-])c2)c2ccccc12	.	?	.	.	0.45µM	0.71µM
Nc1c(C(=O)OC2CCCCC2)c2nc3ccccc3nc2n1CC1CCCO1 (configuration not stated)	.	.	.	23µM	.	.
CC(C)OC(=O)c1c(N)n(CC2CCCO2)c2nc3ccccc3nc12 (configuration not stated)	.	/	.	.	.	.
Nc1cc(Cl)c2nonc2c1[N+](=O)[O-]	?	?	11µM	?	?	?
c1ccc([C@@H]2CO2)cc1	.	.	.	.	.	.
COc1ccc(CCNC(=O)c2ccc3c(c2)N=C(C)c2cc(C)ccc2S3)cc1OC	.	?	.	15µM	?	?
Cc1cccc(NP(=O)(Oc2ccccc2F)Oc2ccccc2F)c1	.	.	.	.	.	13µM
CC(C)n1c(O)c(C2c3cc(Cl)ccc3Oc3[nH]c(=O)n(C(C)C)c(=O)c32)c(=O)[nH]c1=O (configuration not stated)	?	11µM	14µM	?	4µM	6.3µM
O=c1[nH]c2ccccc2n1C1CCN(C(CCc2ccccc2)c2nnnn2-c2ccc3c(c2)OCCO3)CC1 (configuration not stated)	/	/	.	/	7.9µM	?
Cc1ccc(NC(=O)C2CCCN2S(=O)(=O)c2ccc3c(c2)CCCC(=O)N3)cc1Cl (configuration not stated)	.	.	.	?	.	?
C[C@]12CC[C@@H](O)CC1=CCC1C2CC[C@@]2(C)C1CC[C@@H]2O (some centres not stated)	/	.	.	/	/	.
CN(CCc1ccccn1)Cc1ccc(Cl)cc1	?	.	.	?	.	.
CC(Oc1ccc(Br)cc1)C(=O)N(Cc1nc(-c2ccccc2)no1)C(C)C (configuration not stated)	.	/	.	?	/	?
CC(C)CCOC(=O)c1c(N)n(CC2CCCO2)c2nc3ccccc3nc12 (configuration not stated)	.	.	.	.	.	11µM
C[C@]12CCC3C(CC[C@H]4C[C@@H](O)CC[C@]34C)[C@H]1C=CC2=O (some centres not stated)	.	.	.	?	.	?
O=[N+]([O-])/C=C/c1c(Cl)cccc1Cl	.	/	10µM	.	?	2.8µM
NCC(=O)c1ccc2ccccc2c1	/	/	.	/	/	.
COC(=O)C(Cc1ccc(N(CCCl)CCCl)cc1)N=Cc1ccccc1O (configuration not stated)	?	11µM	.	?	3.2µM	?
CCOc1ccc(N)cc1	.	.	.	.	.	.
CCCN1CCO[C@@H]2c3cc(O)ccc3OC[C@@H]21	/	/	/	/	.	/
N#Cc1ccc(Cn2cc(C=O)c3ccccc32)cc1	.	.	.	?	?	1.4µM
Nc1ccc(Oc2cccc(Oc3ccc(N)cc3)c2)cc1	.	.	.	?	1.8µM	.
